Assay results as given in PubChem BioAssay (EPA / NIEHS).
Calls of active or inactive are those of the source. The calls were made as follows: active = hit-call score of the fitted dose curve at least 0.9, where 1 is the maximum; inactive = score below 0.9.

read-out: Pyruvate Dehydrogenase Kinase 4 (PDK4), PDK4 (gene 5166); test: LTEA_HepaRG_PDK4: Life Technologies and Expression Analysis (LTEA) Assay for Pyruvate Dehydrogenase Kinase 4 (PDK4) using HepaRG (AID 2283525); details: mRNA level, 48 h; actives raise or lower the signal
Experimental: LTEA_HepaRG is a cell based, multiplexed-readout assay that uses HepaRG, a human liver cell line, with measurements taken at 48 hours after chemical dosing on a 96-well plate.LTEA_HepaRG_PDK4 is one of 102 assay component(s) measured in the LTEA HepaRG cell culture assay. It is a marker of Diseases associated with PDK4 including Platelet Glycoprotein Iv Deficiency and Diabetes Mellitus, Noninsulin-Dependent.Data from the assay component LTEA_HepaRG_PDK4 was analyzed into 1 endpoint. This assay endpoint, LTEA_HepaRG_PDK4, was analyzed with bidirectional fitting relative to DMSO as the negative control and baseline of activity. Using a type of inducible reporter, measures of mRNA induction for gain or loss-of-signal activity can be used to understand regulation of transcription factor activity. To generalize the intended target to other relatable targets, this assay endpoint is annotated to the kinase intended target family, where the subfamily is serine/threonine kinase.
A total of 1060 chemcials from the ToxCast library were tested in eight-point concentration-response experiments. Cell culture and cytotoxicity assays were conducted at Thermo Fisher Scientific's Custom Services facility (Madison, WI). A single lot of human HepaRG cells (Thermo Fisher Scientific, Frederick, MD) was used for the cell culture experiments. 96-well format collagen type I coated plates of human HepaRG cells were prepared using established methods. Briefly, cryopreserved HepaRG cells were thawed, plated at a density of approximately 100,000 cells/well in HepaRG Thaw, Plate, and General Purpose media (HPRG770, Thermo Fisher Scientific), and incubated for 48 hours. 0.5% DMSO was selected as vehicle control to balance the requisite need of DMSO in HepaRG cultures to maintain differentiation (for example, baseline metabolism, proportions of hepatocytes vs. cholangiocytes), while enabling further hepatic receptor pathway activation (for example, PXR and CAR) in response to chemical exposure. 48 hours after plating, the culture medium was replaced with HepaRG Serum-Free Incudtion Media. Cells were exposed to each test chemical in duplicate and maintained in CO2 incubators for another 48 hours. Chemical plates were thawed to room temperature and 200x concentrations of treatment groups were prepared. 8-point conentration-reponse curves were made with the highest exposure at 100 uM, followed by half-log dilutions, all in 0.5% DMSO. Each test plate contained variouse controls, induction positive controls (1mM phenobarbital), cytotoxicity positive controls ([…] aflatoxin B1), vehicle controls (0.5% DMSO), and total lysis controls (0.5% DMSO). Cell morphology images were taken using an Essen IncuCyte FLR automated microscope, with six 96-well plates imaged in about 24 minutes. Images were captured and exported and JPEG files. Spent culture media was transfered to black-well plates for the LDH assay, and remaining media was sorted at -80 C for later use. Cells were treated with RLT buffer and frozen until shipped for gene expression analysis. Total RNA was isolated from the cell suspension in 75 uL of Buffer RLT (Qiagen, Germantown, MD 20874) by Quintiles/Expression Analysis (Durham, NC) using a custom isolation procedure. Total RNA from each plate well was transferred to a preamplification plate. Fluidigm's 96.96 Dynamic ArrayTM (Fluidigm, Amsterdam, the Netherlands) technology was used for gene expression analyses by quantitative reverse transcription polymerase chain reaction (qRT-PCR, performed by Quintiles/Expression Analysis, Durham, NC)89. Standard TaqManTM Assays (Applied Biosystems/ThermoFisher Scientific, Foster City, CA) were used to assess the expression of 93 genes selected based on their selectivity and sensitivity to important hepatic receptors known to be modulated by environmental chemicals; importance in human hepatocyte functionality; and hepatotoxicity. […]

Q: For `CC1(C(=O)Nc2ccc(O)c(Cl)c2Cl)CCCCC1`, which outcome is on record?
A: inactive

Q: How did the outcome turn out when `CSc1nc(NC(C)C)nc(NC(C)C)n1` was run?
A: inactive

Q: For `CNC(=O)ON=C(C)SC`, which outcome is on record?
A: inactive

Q: `CCCSP(=O)(OCC)Oc1ccc(Br)cc1Cl` (stereo not given) was tested. Which outcome did it give?
A: inactive

Q: `CCOP(=S)(OCC)Oc1ccc2c(C)c(Cl)c(=O)oc2c1` was tested. Which AC50 did it give?
A: 0.837 µM (active)

Q: Which outcome does the source give for `COP(=O)(OC)SCn1c(=O)oc2cc(Cl)cnc21` here?
A: inactive

Q: With `CCOP(=O)(NC(C)C)Oc1ccc(SC)c(C)c1` (stereo not given) as the molecule, how does the outcome read?
A: inactive

Q: For `CCOC(=O)CC(SP(=O)(OC)OC)C(=O)OCC` (stereo not given), which AC50 is on record?
A: 22 µM (active)

Q: Which outcome does the source give for `CNC(=O)Oc1cccc2c1OC(C)(C)O2` here?
A: inactive

Q: Which outcome does the source give for `CC1=NNC(=O)N(/N=C/c2cccnc2)C1` here?
A: inactive

Q: With `CCOP(=O)(SC(C)CC)N1CCSC1=O` (stereo not given) as the molecule, how does the AC50 read?
A: 21.7 µM (active)

Q: How did the outcome turn out when `CCOP(=S)(OCC)Oc1ccc([N+](=O)[O-])cc1` was run?
A: inactive

Q: How did the outcome turn out when `Cc1cc(C2CC2)nc(Nc2ccccc2)n1` was run?
A: inactive

Q: `N#CSCSC#N` was tested. Which outcome did it give?
A: inactive

Q: Which outcome does the source give for `COc1ccc(C(=CC(=O)N2CCOCC2)c2ccc(Cl)cc2)cc1OC` here?
A: inactive

Q: With `COP(=O)(OC)OC(Br)C(Cl)(Cl)Br` (stereo not given) as the molecule, how does the outcome read?
A: inactive

Q: For `CC(C)[C@H](C(=O)O[C@H](C#N)c1cccc(Oc2ccccc2)c1)c1ccc(Cl)cc1`, which outcome is on record?
A: inactive

Q: How did the outcome turn out when `CN(C)NC(=O)CCC(=O)O` was run?
A: inactive

Q: For `CCCCSP(=O)(SCCCC)SCCCC`, which AC50 is on record?
A: 77.5 µM (active)

Q: Which AC50 does the source give for `CC(COc1ccc(Oc2ccccc2)cc1)Oc1ccccn1` (stereo not given) here?
A: 25.4 µM (active)

Q: Which AC50 does the source give for `FC(F)C(F)(F)OCC(Cn1cncn1)c1ccc(Cl)cc1Cl` (stereo not given) here?
A: 12 µM (active)

Q: How did the outcome turn out when `CNC(=O)ON=C(SC)C(=O)N(C)C` was run?
A: inactive

Q: For `CCOC(=O)COc1cc(-c2nn(C)c(OC(F)F)c2Cl)c(F)cc1Cl`, which outcome is on record?
A: inactive

Q: `CCOP(=S)(OCC)OC(Cl)C(Cl)(Cl)Cl` (stereo not given) was tested. Which outcome did it give?
A: inactive

Q: With `COP(=O)(OC)C(O)C(Cl)(Cl)Cl` (stereo not given) as the molecule, how does the outcome read?
A: inactive

Q: With `CCC(CC)Nc1c([N+](=O)[O-])cc(C)c(C)c1[N+](=O)[O-]` as the molecule, how does the outcome read?
A: inactive

Q: With `CON=C(C(=O)OC)c1ccccc1CON=C(C)c1cccc(C(F)(F)F)c1` as the molecule, how does the outcome read?
A: inactive

Q: `C[N+]1(C)CCCCC1` was tested. Which outcome did it give?
A: inactive

Q: With `C[Si](Cn1cncn1)(c1ccc(F)cc1)c1ccc(F)cc1` as the molecule, how does the outcome read?
A: inactive

Q: How did the outcome turn out when `O=c1ccc(=O)[nH][nH]1` was run?
A: inactive

Q: `Nc1nc(N)nc(NC2CC2)n1` was tested. Which outcome did it give?
A: inactive

Q: For `C=C(C)[C@H]1Cc2c(ccc3c2O[C@@H]2COc4cc(OC)c(OC)cc4[C@@H]2C3=O)O1`, which AC50 is on record?
A: 13.2 µM (active)

Q: With `COc1cc(OC)nc(Sc2cccc(Cl)c2C(=O)O)n1` as the molecule, how does the outcome read?
A: inactive

Q: `COP(=O)(NC(C)=O)SC` (stereo not given) was tested. Which outcome did it give?
A: inactive

Q: With `CCc1cccc(CC)c1N(COC)C(=O)CCl` as the molecule, how does the AC50 read?
A: 28.9 µM (active)

Q: How did the outcome turn out when `CCCCN(CC)c1c([N+](=O)[O-])cc(C(F)(F)F)cc1[N+](=O)[O-]` was run?
A: inactive

Q: With `CCCCOC(=O)[C@@H](C)Oc1ccc(Oc2ccc(C#N)cc2F)cc1` as the molecule, how does the AC50 read?
A: 49.8 µM (active)

Q: How did the outcome turn out when `CC(C1CC1)C(O)(Cn1cncn1)c1ccc(Cl)cc1` (stereo not given) was run?
A: inactive

Q: How did the outcome turn out when `CCc1cccc(C)c1N(C(=O)CCl)C(C)COC` (stereo not given) was run?
A: inactive

Q: With `S=C1NCCN1` as the molecule, how does the outcome read?
A: inactive
